Experimental data as given in PubChem BioAssay AID624330 (Southern Research Specialized Biocontainment Screening …, 2012).
Among all 340,000 compounds or so, about 2,100 (0.62%) were called active. These entries were drawn from the full list. Potency and affinity values are given separately. Unmarked numbers belong to inactive results.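 The calls were made as follows: active = first-screen hits whose inhibition reached a set limit at any dose in the follow-up dose series; inconclusive = inhibition above the set first-screen limit but never retested; inactive = the rest.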

biological target: Rac GTPase-activating protein 1 (Homo sapiens) (UniProt Q9H0H5); test: MgcRacGAP GTPase-activating activity inhibitors, confirmation, biochemical, ADP Hunter fluorescence, primary and confirmatory (AID 624330); details: MgcRacGAP-stimulated Rac1 GTP hydrolysis, at 30 µM, hits give high values, GST-tagged Rac1 F28L mutant substrate;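 also: fluorescence reports GDP produced by GAP-driven GTP hydrolysis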
Sequence (Q9H0H5 whole entry, looked up): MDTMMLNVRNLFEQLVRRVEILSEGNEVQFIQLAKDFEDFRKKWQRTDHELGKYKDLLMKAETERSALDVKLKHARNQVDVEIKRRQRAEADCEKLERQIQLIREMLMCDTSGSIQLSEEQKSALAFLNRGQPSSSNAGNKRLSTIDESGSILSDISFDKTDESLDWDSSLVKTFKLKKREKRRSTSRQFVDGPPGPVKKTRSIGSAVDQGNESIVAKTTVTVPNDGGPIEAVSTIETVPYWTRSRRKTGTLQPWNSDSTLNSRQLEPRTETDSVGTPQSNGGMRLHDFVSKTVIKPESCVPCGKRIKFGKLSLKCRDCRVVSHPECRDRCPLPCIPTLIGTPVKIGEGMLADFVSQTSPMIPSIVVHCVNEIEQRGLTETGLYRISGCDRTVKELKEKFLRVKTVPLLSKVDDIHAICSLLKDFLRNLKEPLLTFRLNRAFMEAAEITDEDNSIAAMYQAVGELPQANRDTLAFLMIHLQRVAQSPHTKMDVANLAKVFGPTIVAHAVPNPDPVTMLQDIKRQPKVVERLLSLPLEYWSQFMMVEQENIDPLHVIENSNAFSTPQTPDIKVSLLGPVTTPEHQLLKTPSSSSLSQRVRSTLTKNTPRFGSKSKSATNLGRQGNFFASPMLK

Going from `CC(=O)C1=C(O)C(=O)N(c2ccc(F)cc2)C1c1ccc(C)cc1` (centres undefined) to `Cc1ccc(C2C(=O)c3ccccc3C2=O)cc1`, the inhibition falls from 9.06% to 5.72%.

First: COc1ccc(Br)cc1CN1CCSCC1
Second: COc1ccc(Br)cc1CN1CCCCCC1
The inhibition of the first is lower: 19.9% for the first, 25.6% for the second.

Going from `COc1ccc(S(=O)(=O)N2CCN(Cc3c[nH]c4ccccc34)CC2)cc1` to `COc1ccc(CN2CCN(Cc3c[nH]c4ccccc34)CC2)cc1`, the inhibition rises from -10.1% to 30.3%.

First: COc1ccc(Br)cc1CN1CCN(S(=O)(=O)Cc2ccccc2)CC1
Second: COc1ccc(Br)cc1CN1CCN(C(=O)c2cccc(F)c2)CC1
The inhibition of the first is lower: 19.2% for the first, 26.9% for the second.

Going from `c1ccc(CN2CCN(Cc3c[nH]c4ccccc34)CC2)cc1` to `O=C(c1cccnc1)N1CCN(Cc2ccc3ccccc3c2)CC1`, the inhibition rises from 8.7% to 22.8%.

Compared with `COc1ccc(C(=O)C2CCCN(Cc3c[nH]c4ccccc34)C2)c(OC)c1` (centres undefined), `COc1cc2c(cc1OC)C(c1ccccc1)N(C(=O)C(C)(C)C)CC2` (centres undefined) is higher in inhibition: -5.48% for the first, 5.24% for the second.

First: COc1ccc(Br)cc1CN1CCCCCCC1
Second: O=C(O)c1ccc(S(=O)(=O)N2CCCCCCC2)cc1
The inhibition of the first is lower: 11.8% for the first, 13.8% for the second.

First: CCOc1ccc(NC(=O)Nc2c(C)n(C)n(-c3ccccc3)c2=O)cc1
Second: Cc1c(C(=O)OCC(=O)Nc2c(C)n(C)n(-c3ccccc3)c2=O)cccc1[N+](=O)[O-]
The inhibition of the first is higher: 0.15% for the first, -3.37% for the second.

Compared with `O=C(NCc1ccc(F)cc1)C1CCCN(S(=O)(=O)c2ccc(Br)s2)C1` (centres undefined), `O=C(NN=Cc1ccc(F)cc1)c1cccc(S(=O)(=O)N2CCCC2)c1` is higher in inhibition: 5.11% for the first, 6.35% for the second.

Going from `COc1ccccc1NC(=O)C1=C(C)Nc2nc(-c3cccs3)nn2C1c1cccc(O)c1` (centres undefined) to `COc1ccc(C2C(C(=O)Nc3cccc(C)n3)c3ccccc3C(=O)N2C)cc1` (centres undefined), the inhibition rises from 3.45% to 5.99%.

Compared with `COc1ccc(C(=O)N/C(=C\c2cc(OC)c(OC)cc2[N+](=O)[O-])C(=O)NCC(=O)O)cc1`, `CCN(CC)S(=O)(=O)c1cccc(C(=O)N/N=C/c2cc(OC)c(O)c(OC)c2)c1` is higher in inhibition: 5.33% for the first, 13.8% for the second.

Going from `CN(C)CCNC(=O)c1cccc2nc3cccc(F)c3nc12` to `COc1ccc(-c2nc3c(C(=O)NCCN(C)C)cccc3c3ccccc23)cc1`, the inhibition rises from 14% to 28.1%.

Going from `CCOc1ccccc1/C=N/NC(=O)c1cccc(S(=O)(=O)N2CCOCC2)c1` to `CCOc1cc(/C=N/NC(=O)c2cccc(S(=O)(=O)N3CCCC3)c2)ccc1OCC(=O)N(C)C`, the inhibition rises from 5.13% to 5.83%.

Going from `CCN(CC)S(=O)(=O)c1cccc(C(=O)N/N=C/c2cccc(O)c2O)c1` to `COc1cc(/C=N/NC(=O)c2cccc(S(=O)(=O)N3CCCC3)c2)cc(OC)c1O`, the inhibition rises from 15% to 15.2%.

First: O=C(N/N=C/c1ccc(F)c(F)c1)c1cccc(S(=O)(=O)N2CCCCC2)c1
Second: COc1cc(/C=N/NC(=O)c2cccc(S(=O)(=O)N3CCCCC3)c2)cc(Br)c1O
The inhibition of the first is lower: 0.51% for the first, 18.1% for the second.

Going from `O=C(/C=C/c1ccc(N2CCCCC2)c([N+](=O)[O-])c1)c1ccc(S(=O)(=O)N2CCCC2)cc1` to `O=C(CN1C(=O)NC2(CCCCC2)C1=O)Nc1ccc(N2CCCCC2)cc1`, the inhibition falls from 6.38% to -8.69%.

First: O=C(COC(=O)C1CC1)NCCc1ccccc1
Second: CC(=O)NC(CC(=O)NCCc1ccccc1)c1ccccc1 (centres undefined)
The inhibition of the first is lower: -3.28% for the first, 5.84% for the second.

Compared with `COCCCN1C(=O)C(CC(=O)NCc2ccco2)CC(C(=O)N(C)C)=C1C` (centres undefined), `Cc1cc(Cl)ccc1NC(=O)CN1C(=O)NC2(CCCC2)C1=O` is lower in inhibition: 14.3% for the first, 7.39% for the second.

First: CCOc1ccc(NC(N)=O)cc1
Second: CCOc1ccc(NS(=O)(=O)c2ccc(N)cc2)cc1
The inhibition of the first is higher: 2.99% for the first, 1.38% for the second.

First: CCc1ccc(N2CN(Cc3cccnc3)CNC2=S)cc1
Second: O=C(c1cccnc1)N1CCN(Cc2cccc(F)c2)CC1
The inhibition of the first is lower: 4.47% for the first, 23.3% for the second.

Compared with `O=C(c1cccc(F)c1)N1CCN(Cc2ccco2)CC1`, `O=C(CCn1nc(-c2ccc(Cl)cc2)ccc1=O)N1CCN(c2ccccc2)CC1` is lower in inhibition: 24.7% for the first, 11.2% for the second.

Going from `Cc1sc(NC(=O)CCC(=O)O)c(C#N)c1C` to `CCc1nc2ccccc2c(C(=O)O)c1C`, the inhibition falls from 4.82% to 1.89%.

Going from `CCCCNc1c(-c2ccc(-c3ccc(OC)cc3)c(OC)c2)nc2ccccn12` to `COc1ccc(C2C(=O)c3ccccc3C2=O)cc1OC`, the inhibition rises from 0.86% to 8.73%.

Going from `CCOc1ccc(CC2S/C(=N/N=C/c3ccco3)NC2=O)cc1` (centres undefined) to `COc1cc(C2N(C)C(=O)c3ccccc3N2C)ccc1O` (centres undefined), the inhibition rises from -0.79% to 9.29%.

First: CN(C(=O)c1ccc(NC(=O)Cc2ccc(NC(=O)C3CCN(C(=O)C4CCCC4)CC3)cc2)cc1)C1CC1
Second: Cc1ccc2c(c1)N(C(=O)CCC(=O)N1CCC(C(N)=O)CC1)CCO2
The inhibition of the first is higher: 4.41% for the first, -0.21% for the second.

Going from `CCC(C)NC(=O)CNC(=S)N(CCCN1CCOCC1)Cc1cccs1` (centres undefined) to `Cc1cc(N2CCCC2)ccc1NC(=O)CN1C(=O)NC(C)(c2ccccc2)C1=O` (centres undefined), the inhibition rises from -3.85% to 22.9%.

Compared with `CCC1(c2ccccc2)NC(=O)N(CC(=O)Nc2ccccc2N2CCCC2)C1=O` (centres undefined), `O=C(NNc1nc2c(F)cccc2s1)c1ccccc1` is higher in inhibition: 2.64% for the first, 3.05% for the second.

Going from `Cc1ccc(C)c(NS(=O)(=O)c2cc3c4c(c2)CC(=O)N4CCC3)c1` to `O=C1c2ccccc2C(=O)C1c1ccc(Br)cc1`, the inhibition falls from 12.2% to 9.65%.

Compared with `COc1cc(C2OCC3C(c4cc(OC)c(OC)c(OC)c4)OCC23)cc(OC)c1OC` (centres undefined), `COc1cc([C@@H]2OC[C@@H]3[C@H]2CO[C@@H]3c2ccc3c(c2)OCO3)ccc1O` is higher in inhibition: 3.17% for the first, 15.6% for the second.

With `COc1cc(/C=C/C(=O)O)cc(S(=O)(=O)N(CC(C)C)CC(C)C)c1OC` the inhibition was 3.78%.
